We go through 39 sequences from the OligoGym collection.
Note: reference of the scale not given here.

For the first assay, the target named is POP5. The experiment in a line: pooled miR-30 sensor sort-seq; sequence = guide strand. The following applies: shRNA.
Sequence TATTAAATCTACTCTTAGCCAA showed a sensor-assay potency score (higher = more potent) of -0.331.
In turn, TGAATTAGGAACTTCTGACATG returned a sensor-assay potency score (higher = more potent) of -0.611.
As to ATTAAATCTACTCTTAGCCAAG, the sensor-assay potency score (higher = more potent) was -1.64.
Same read-out and setting: in the case of TTCTTGTCACAGACTTCTGGAT it was -0.854; in that of TACTGAATTAGGAACTTCTGAC, -0.267.
Turning to TTCTGCATCGAAGTAGCACTAT, the sensor-assay potency score (higher = more potent) was -0.187.
In the case of TTCATCAGTGCAGTTCTGCAAC, the sensor-assay potency score (higher = more potent) is -0.521.
Sequence TTGTTCTGTTCAACAAGTGGGC had a sensor-assay potency score (higher = more potent) of -0.188.
With TACAGAGTTCACAACCTGCAAC, the sensor-assay potency score (higher = more potent) is -0.95.
In turn, TAACTGAGTACTCCATTTCAAG showed a sensor-assay potency score (higher = more potent) of -1.58.
Consider AAGATCAACAGCTGTCTCCTGT, for which the sensor-assay potency score (higher = more potent) is 0.552.

For the next assay, the target named is POU2F2. The assay is described as above. The following applies: shRNA.
In turn, TTCGCTAGAAAACTCTTCTCTA gave a sensor-assay potency score (higher = more potent) of 0.465.
In the case of TTAGACATTCTTATTTCTGGAG, the sensor-assay potency score (higher = more potent) was -0.093.
Consider ATTTCTTTCGGTGTCTGTGTGC, for which the sensor-assay potency score (higher = more potent) was -0.0405.
Still for that read-out and setting: for TTGAGTTTGCACATGTTCTTGA the value was 1.05; for TTTCGGTGTCTGTGTGCTCTGA, -0.406; for TTGATCTTTGTACTGGGGCCAG, -0.786.
The sequence TTGGTGTCGGTAGCAGGCCTGG came in with a sensor-assay potency score (higher = more potent) of -1.3.
Consider TAGATTTGGTGTCGGTAGCAGG, for which the sensor-assay potency score (higher = more potent) was -0.991.
Still for that read-out and setting: in the case of TCTTCTTGCGTCTCCGGCCGGG it was -0.79.
Consider TTCGGTGTCTGTGTGCTCTGAT, for which the sensor-assay potency score (higher = more potent) was determined as 0.743.
Regarding TTAGTGTCTGGTCCATTTCTTT, the sensor-assay potency score (higher = more potent) is -1.05.
Consider TTTGTCTCGATGCTGGTCCTCT, for which the sensor-assay potency score (higher = more potent) was -0.192.

A further assay has as its target PPARD. The assay is described as above. The following applies: shRNA.
For TTGACAGCAAATTCAAACTTAG, the sensor-assay potency score (higher = more potent) was -0.865.
The same measure, in the same setting: in the case of TTGCCGGTGAGGATGCTGCGGG it was -0.839; in that of TAAGAAAGGAGGACAGACGTGG, 0.523.
On to TAGCGTTGTGTGACATGCCCAG, for which the sensor-assay potency score (higher = more potent) was found to be 0.138.
On to TTCTTCTGAATCTTGCAGCTGC, for which the sensor-assay potency score (higher = more potent) was determined as 0.468.
TTGAACTTGACAGCAAATTCAA showed a sensor-assay potency score (higher = more potent) of -0.881.
Same read-out and setting: in the case of TCGTACTCCAGCTTCATGCGGA it was -0.0495; in that of TTGGAGATTGTTCAGACACTGA, -0.713.
Sequence TTGATCCGCTGCATCATCTGGG gave a sensor-assay potency score (higher = more potent) of -0.175.
TTCTTCTTCTGAATCTTGCAGC: the sensor-assay potency score (higher = more potent) was 0.0519.
Same read-out and setting: for TTCGGTCTTCTTGATCCGCTGC the value was 0.435; for TTAAAGTTTCGTCAGTCTGTGT, -0.63.

In the next assay the target is PPARGC1A. Described as above. Particulars: shRNA.
As to TTAGACTTGAAAAATTGCTTGC, the sensor-assay potency score (higher = more potent) is 0.583.
Sequence TTCGTCGTCAAAAACAGCTTGA displayed a sensor-assay potency score (higher = more potent) of -0.0941.
Turning to TTTCTAGTTGTCTAGAGTCTTG, the sensor-assay potency score (higher = more potent) was -1.22.
As for TTGTCTAGAGTCTTGGAGCTCC, the sensor-assay potency score (higher = more potent) was 0.145.
